Reference: PubChem BioAssay (NCI)
The panel holds about 83,000 compounds, 20% with a hit somewhere; the sample as a whole holds those more often.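 Values shown are percent growth following 48 h exposure of cells in 96-well plates to a single concentration of compound; below 10 was considered active.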 A number with no mark means an inactive call. The source made the active and inactive calls.

Tested on: RPMI-8226 leukemia
Assay: NCI-60 one-dose screen, 48 h (100 = growth as untreated, 0 = no growth, -100 = all killed)
Conditions: 10 µM unless noted

Row | Compound | growth
1 | C=C1C(=O)O[C@H]2[C@H]1CC/C(COC(=O)/C=C\C(=O)O)=C\CC[C@@]1(C)O[C@@H]21 | 114%
2 | CCCCC1CCc2cccc3c(SCC(=O)N(C)c4ccc(Cl)cc4)cc[n+]1c23 (centres undefined) | 110%
3 | O=C(c1nc2ccccc2[nH]1)C1C(c2cccc([N+](=O)[O-])c2)C2CC3CCCCC3N2[C@@]12C(=O)Nc1cc(Cl)ccc12 (some centres undefined) | 7.96% (active)
4 | O=C1/C(=C/c2ccc(O)cc2)COc2ccc(O)cc21 | 8.89% (active)
5 | O=C1/C(=C/c2ccc(O)cc2)COc2ccc(O)c(O)c21 | -6.76% (active)
6 | COc1cc2nc(NC3CCCC3)nc(NC3CCN(C(C)C)CC3)c2cc1OC | -10.7% (active)
7 | Cc1ccccc1CNC(=O)C1CN(c2ccc(Cl)cc2)N(c2ccc(Cl)cc2)C1=O (centres undefined) | 65%
8 | COc1cc(C2CC(c3ccc(Nc4nc(NCCO)nc(N5CCOCC5)n4)cc3)=NN2c2cc(Cl)cc(Cl)c2)cc(OC)c1OC (centres undefined) | 33.4%
9 | O=C(c1nc2ccccc2[nH]1)C1C(c2ccc([N+](=O)[O-])cc2)C2CC3CCCCC3N2[C@@]12C(=O)Nc1cc(Cl)ccc12 (some centres undefined) | 6.29% (active)
10 | O=C(Cn1cc(COc2ncnc3c2cnn3-c2ccccc2)nn1)Nc1cccc2ccccc12 | 93.7%
11 | CN1C(=O)N(C)C2Nn3c(s/c(=C\c4ccc(Cl)cc4Cl)c3=O)=NC21 (centres undefined) | 80.2%
12 | O=Cc1cc2ccccc2nc1Nc1nccs1 | 64%
13 | O=C1/C(=C/c2cccc(O)c2)COc2ccc(O)cc21 | -10.6% (active)
14 | COc1cc2nc(NC3CCC3)nc(NC3CCN(C(C)C)CC3)c2cc1OC | -7.43% (active)
15 | O=C(c1nc2ccccc2[nH]1)C1[C@@H](c2cccc(O)c2)C2CC3CCCCC3N2[C@@]12C(=O)Nc1cc(Cl)ccc12 (some centres undefined) | 4.43% (active)
16 | CCN1C(=O)N(c2ccccc2)C2NN=c3s/c(=C4\C(=O)N(C(C)C)c5ccccc54)c(=O)n3C21 (centres undefined) | 32%
17 | Cc1sc2ncn(CC(=O)Nc3ccc(S(N)(=O)=O)cc3)c(=O)c2c1C | 106%
18 | COC(=O)c1c2c(c(C)[n+]([O-])c1C)C(=O)C(NCc1ccc(F)c(F)c1)=CC2=O | 29.9%
19 | CNCCNc1nc2ccccc2c2c(=O)c3cccc(OC)c3sc12 | -31.4% (active)
20 | CNCCNc1nc2ccccc2c2c(=O)c3cccc(C)c3sc12 | -30.5% (active)

Row | Compound | growth
21 | COc1cc(/C=C2\Oc3cc(OCCCN4CCCC4)ccc3C2=O)cc(OC)c1 | 49.4%
22 | COC(=O)[C@H](NC(=O)C1(C)CCC[C@]2(C)[C@H]3C[C@H]4C(C(C)C)=C[C@]3(CC[C@@H]12)[C@@H]1C(=O)CCC(=O)[C@@H]14)C(C)C (some centres undefined) | 103%
23 | COc1cc(/C=C2\CN(C)C/C(=C\c3cc(CN4CCCCC4)c(O)c(OC)c3)C2=O)cc(CN2CCCCC2)c1O | 25.9%
24 | O=S(=O)(Nc1ncccn1)c1ccc(NC2Nc3nc4ccccc4nc3S2)cc1 (centres undefined) | 99%
25 | O=C1CCC(N2C(=O)c3cccc(NCCCCCCOc4ccc(Nc5nccc(Nc6ccccc6)n5)cc4)c3C2=O)C(=O)N1 (centres undefined) | 38.5%
26 | Cc1c(-c2csc(-n3nc(C(F)(F)F)cc3C(F)(F)F)n2)no[n+]1[O-] | 97.2%
27 | O=C(NCc1ccccc1)C1CN(c2ccc(Cl)cc2)N(c2ccc(Cl)cc2)C1=O (centres undefined) | 85.5%
28 | c1ccc2c(c1)oc1cc3sccc3nc12 | 99.4%
29 | CCCCC1COc2cccc3c2N1C=C/C3=C\C(=O)N(C)c1ccccc1 (centres undefined) | 7.39% (active)
30 | COc1cc(/C=C/C(=O)c2ccc(Nc3nc(NCCO)nc(N4CCOCC4)n3)cc2)cc(OC)c1OC | -21% (active)
31 | Cc1cccc2c(=O)c3c(sc12)c(NCCCNCCO)nc1ccccc13 | -26.5% (active)
32 | COc1cc(/C=C2\CN(C)C/C(=C\c3cc(CN4CCCC4)c(O)c(OC)c3)C2=O)cc(CN2CCCC2)c1O | 81%
33 | O=C(/C=C/c1ccc(C(F)(F)F)cc1)c1ccc(Nc2nc(NCCO)nc(N3CCOCC3)n2)cc1 | 2.35% (active)
34 | NCCOc1ccccc1/C=C1\c2ccccc2-c2ccc([N+](=O)[O-])cc21 | -48.6% (active)
35 | O=C(/C=C/c1ccc(F)cc1)c1ccc(Nc2nc(NCCO)nc(Nc3ccc(Cl)cc3)n2)cc1 | 1.78% (active)
36 | O=c1oc2ccc(Br)cc2c(=O)n1-c1ccc(Br)cc1F | -13.8% (active)
37 | NCCNc1nc2ccccc2c2c(=O)c3cc(F)cc(Cl)c3sc12 | -33.1% (active)
38 | CCCN1CCN(c2ccc3nc(-c4ccc5nc(-c6cc(OC)ccc6OC)[nH]c5c4)[nH]c3c2)CC1 | -17% (active)
39 | Cc1ccc(C2CC(c3ccc(Nc4nc(NCCO)nc(Nc5ccc(Cl)cc5)n4)cc3)=NN2c2cc(Cl)cc(Cl)c2)cc1 (centres undefined) | 101%
